# Experimental data as given in PubChem BioAssay (NCATS).
# Results filed as inconclusive are left out. Values without a mark were called inactive. Calls follow the shape of the dose curve; as a rule, active = well fitted inhibition curve with a large enough effect; inconclusive = small, poorly fitted or top-dose-only effect, or effect the other way; inactive = flat fitted curve, though single readings scatter.
# Biological target: ATP-dependent 6-phosphofructokinase (Trypanosoma brucei brucei) (UniProt O15648)
# Test: qHTS Assay to Find Inhibitors of T. brucei phosphofructokinase: hit validation (AID 492961);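 also: luminescence reports ADP formed as PFK phosphorylates fructose-6-phosphate with ATP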
# Settings: T. brucei PFK, ADP-Glo luminescence; series mostly up to 51.4 µM; activity change, negative = inhibition: at the top concentration
# Text: NIH Molecular Libraries Probe Production Network [MLPCN] NIH Chemical Genomics Center [NCGC] Grant: 1 R03 MH092153-01 PI Name: Malcolm Walkinshaw, University of Edinburgh NCGC Assay Overview: Various species of the protozoan family Trypanosomatidae are responsible for a range of serious human diseases in tropical and subtropical areas of the world. […] Many of the disorders caused by trypanosomatids are fatal if left untreated, but most currently used drugs are inefficient and toxic. […] Oxidative metabolism involving the mitochondrial tricarboxylic acid cycle and oxidative phosphorylation are repressed in these parasites, and recent RNA interference (RNAi) experiments have shown that even partial depletion of certain individual glycolytic enzymes can lead to the death of cultured parasites. One such glycolytic enzyme, phosphofructokinase (PFK), catalyzes the formation of fructose-1,6-bisphosphate (F1,6BP) and ADP from fructose-6-phosphate (F6P) and ATP, and in many metabolic circumstances makes an important contribution to the control of flux through the glycolytic pathway. As a specific glycolytic target, PFK is particularly attractive as it catalyzes the first irreversible step in glycolysis, and structural and kinetic studies have shown very substantial and essential differences from corresponding host enzymes, allowing for the discovery of parasite-selective inhibitors. The goal of this screen is to find small-molecule inhibitors of T. brucei PFK using a biochemical assay that measures PFK activity as a function of ADP production. A luminescence-based assay for T. brucei PFK activity has been developed which uses luciferase to detect production of ADP. Traditional luciferase-based nucleotide detection reagents rely on ATP production as a direct substrate for the luciferase reaction; however, PFK catalyzes the transfer of a phosphate from ATP to F6P, resulting in the net depletion of ATP. To directly measure the ADP product of the PFK reaction, we used the ADP-Glo detection kit (Promega), which utilizes two separate reactions to 1) deplete all remaining uncatalyzed ATP and 2) convert all remaining ADP to ATP, which is then detected through a traditional luciferase-coupled reaction. Compounds were screened as a concentration-titration series that ranged from 57 uM to 0.7 nM.
# NCGC Assay Protocol Summary: Substrate buffer was dispensed into white, solid 1536-well plates at 3uL/well in 0.1M triethanolamine (TEA) buffer, pH 8.0, containing final concentrations of 5 mM MgCl2, 0.01% Tween20, 0.5 mM fructose-6-phosphate (F6P) and 0.1mM ATP. Then, 23 nL of compounds or DMSO were delivered to each well using a pin tool. One uL T. brucei PFK (0.1M TEA, 0.01% Tween20, 0.1% bovine serum albumin (BSA) and 1.25nM PFK, final concentrations) was then dispensed, and plates were incubated at room temperature for 45 min. The luminescent detection reagent, ADP-Glo (Promega), was then added in two steps: the first reagent, ADP-Glo (which converts remaining uncatalyzed ATP), was added at 2.5uL/well and incubated for ten minutes at room temperature, and the second component, Kinase Detection reagent (which converts ADP to ATP as a substrate for luciferase-based luminescence), was added immediately after at 5uL/well, followed by one final ten minute room temperature incubation. The plates were measured on a ViewLux plate reader for luminescent signal using a clear filter with a one second exposure. The %Activity was determined from the corrected luminescence values. As no specific T. brucei PFK inhibitors have been identified in the literature, 1x (1.25nM) and 0x PFK enzyme controls (untreated) were included to normalize %Activity of identified inhibitors; 0x enzyme values corresponded to 100%Activity (full inhibition), while 1x PFK enzyme values were used to normalize 0%Activity (no inhibition). Concentration-response curves were fitted to the signals arising from the resulting luminescence. […]
# Chain of ATP-dependent 6-phosphofructokinase (Trypanosoma brucei brucei) (O15648 whole entry, looked up): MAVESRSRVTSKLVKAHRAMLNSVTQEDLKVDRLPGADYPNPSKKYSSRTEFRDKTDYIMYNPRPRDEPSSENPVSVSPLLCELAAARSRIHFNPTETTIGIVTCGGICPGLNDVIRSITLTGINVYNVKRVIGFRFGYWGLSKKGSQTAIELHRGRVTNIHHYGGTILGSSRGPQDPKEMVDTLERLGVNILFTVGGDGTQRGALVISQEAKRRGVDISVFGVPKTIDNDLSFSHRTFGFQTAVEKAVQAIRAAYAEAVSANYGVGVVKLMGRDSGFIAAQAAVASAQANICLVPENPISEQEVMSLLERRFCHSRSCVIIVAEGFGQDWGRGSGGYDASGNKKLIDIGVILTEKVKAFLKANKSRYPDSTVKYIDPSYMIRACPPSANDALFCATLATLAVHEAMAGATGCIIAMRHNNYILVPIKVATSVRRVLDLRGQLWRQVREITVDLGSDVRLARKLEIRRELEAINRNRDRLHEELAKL
row,Structure (SMILES),"activity change, negative = inhibition"
1,CN(C)CC/C=C1\c2ccccc2Sc2ccc(Cl)cc21,0.993%
2,O=C1OCCN1/N=C/c1ccc([N+](=O)[O-])o1,5.01%
3,CCN(CCCc1ccccc1)CCCc1ccccc1,-5.16% [at 24.3 µM]
4,CN1C(CCl)Nc2cc(Cl)c(S(N)(=O)=O)cc2S1(=O)=O (stereo not given),-5.64%
5,CC(C)=CCC1C(=O)N(c2ccccc2)N(c2ccccc2)C1=O,12.4%
6,CC(Cc1cccc(C(F)(F)F)c1)NCCOC(=O)c1ccccc1 (stereo not given),1.64%
7,CC(C)N=C(N)/N=C(\N)Nc1ccc(Cl)cc1,12.1% [at 24.3 µM]
8,CCCN1CCCC[C@H]1C(=O)Nc1c(C)cccc1C,-1.8%
9,CCCCOc1ccc(C(=O)CCN2CCCCC2)cc1,13.4% [at 24.3 µM]
10,COC(=O)[C@@H]1CC2=CC(=O)CC[C@]2(C)[C@@]23O[C@@H]2C[C@@]2(C)[C@@H](CC[C@@]24CCC(=O)O4)[C@H]13,-1.58%
11,CCN(CC)C(=O)N1CCN(C)CC1,-4.61% [at 24.3 µM]
12,COc1cc(OC)cc(OC)c1,-2.8%
13,CC(=O)Nc1c(I)cc(I)c(C(=O)O)c1I,0.612%
14,C[C@@H]1CN(CCCn2c3ccccc3c3ccccc32)C[C@H](C)N1,1.25%
15,COc1cc(-c2ccc(=O)[nH]n2)ccc1OC(F)F,0%
16,CCn1cc(C(=O)O)c(=O)c2cnc(N3CCCC3)nc21,-2.44% [at 24.3 µM]
17,CN(C(=O)CN(CCO)CC(=O)N(C)C(C)(C)Cc1ccccc1)C(C)(C)Cc1ccccc1,1.5% [at 24.3 µM]
18,c1ccc(OCc2ccc(CCCN3CCOCC3)cc2)cc1,1.89%
19,O=C(COc1ccc(Cl)cc1)N1CCN(Cc2ccc3c(c2)OCO3)CC1,1.03%
20,NC(=O)C(=O)N/N=C/c1ccc([N+](=O)[O-])o1,2.4%

row,Structure (SMILES),"activity change, negative = inhibition"
1,COc1cccc(CCc2ccccc2OCC(CN(C)C)OC(=O)CCC(=O)O)c1 (stereo not given),-0.804%
2,C[C@]12CCC(=O)C=C1CC[C@H]1[C@@H]3CC[C@](O)(C(=O)CO)[C@@]3(C)C[C@H](O)[C@@]12F,-4.3%
3,CCN(CC)CCOc1ccc(C(O)(Cc2ccc(Cl)cc2)c2ccc(C)cc2)cc1 (stereo not given),4.95%
4,C#C[C@]1(O)CC[C@H]2[C@@H]3CCc4cc(OC5CCCC5)ccc4[C@H]3CC[C@@]21C,3.14%
5,C[N+]1(CCCCC[N+]2(C)CCCC2)CCCC1,3.47%
6,CCOC(=O)OC(C)OC1=C(C(=O)Nc2ccccn2)N(C)S(=O)(=O)c2ccccc21 (stereo not given),10.3%
7,CCCCc1nc(Cl)c(CO)n1Cc1ccc(-c2ccccc2-c2nn[nH]n2)cc1,9.95%
8,CC(=O)OCC(=O)NCCCOc1cccc(CN2CCCCC2)c1,-0.4%
9,O=C1[C@H]2CCCC[C@H]2C(=O)N1CCCCN1CCN(c2nsc3ccccc23)CC1,10.9%
10,CCC(=O)c1c(O)cc(O)cc1O,-1.13%
11,O=C1c2ccccc2C(=O)C1c1ccccc1,2.13% [at 24.3 µM]
12,CC(C)(C)CC(C)(C)c1ccc(O)c(Cc2ccc(Cl)cc2Cl)c1,0%
13,Nc1ccc(C(=O)Nc2ccccc2N)cc1,0%
14,CCCCCCCCCCCCCCCCOP(=O)([O-])OCC[N+](C)(C)C,8.38%
15,CCCCOc1ccc(OCCCN2CCOCC2)cc1,-5.33% [at 24.3 µM]
16,Cc1c(C)n(Cc2ccccc2)c2ccc(C(=O)OCCN(C)C)cc12,-5.3%
17,O=C(CCCN1CCC(O)(c2ccc(Br)cc2)CC1)c1ccc(F)cc1,4.06% [at 24.3 µM]
18,C[C@@H](CN(C)C)CN1c2ccccc2Sc2ccccc21,2.42% [at 24.3 µM]
19,CC(=O)N/N=C/c1ccc([N+](=O)[O-])o1,0.285%
20,CCOc1ccc2nc3cc(N)ccc3c(N)c2c1,2.33%
